Data reported in PubChem BioAssay AID449762 (Southern Research Specialized Biocontainment Screening …, 2010).
Hit rate of the full screen: of about 330,000 compounds, about 1,900 (0.58%) were called active. About 4% were inconclusive and are not listed. The list is a sample of the results. Entries with a potency or affinity are not part of this list. Unmarked numbers belong to inactive results. Cut-off read from the data, not from the text of the source: inconclusive = inhibition above about 70% without an active follow-up result; inactive = below that.

Test: M. tuberculosis growth inhibition, HTS (AID 449762);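 note: bacterial growth assessed after seven days of incubation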
Conditions: M. tuberculosis H37Rv growth inhibition, 7H9 media; at 25 µM; active compounds read high

Row | SMILES | inhibition
1 | C#CC[N+](C)(C)CCCCCCCCCC | 6.64%
2 | CCCCCC[N+](C)(C)CCSSCC[N+](C)(C)CCCCCC | -17.5%
3 | CC(C)(C)c1ccc(S(=O)(=O)N2CCN(CC(O)COCC3CCCO3)CC2)cc1 (centres undefined) | 7.79%
4 | Cc1cc(/C=N/NC(N)=O)c(C)n1-c1ccc(F)cc1 | 1.83%
5 | Cc1cccc(C)c1-n1c(C)cc(/C=N/NC(N)=S)c1C | 51.5%
6 | NSc1nc(N)c2nc(-c3ccccc3)c(-c3ccccc3)nc2n1 | 7.97%
7 | Nc1nc(N)c2nc(-c3ccccc3)c(N)nc2n1 | 16.7%
8 | COc1cccc(/C=N/NC(=O)CCCC(=O)Nc2ccc(Br)cc2)c1 | -7.05%
9 | CCc1ccc(N2CC(C(=O)OCC(=O)Nc3ccc(C(C)=O)cc3)CC2=O)cc1 (centres undefined) | -5.19%
10 | S=C1NC2=C(CCCC2)C2(CCCCC2)N1 | -1.82%
11 | CC(C)(C)NC(=O)NC(=O)CSc1ncccn1 | 4.89%
12 | C=CCn1c(NCc2ccc3c(c2)OCO3)nc2ccccc21 | 1.97%
13 | O=C1OCc2nc3cc4c(cc3c(-c3ccc(F)cc3)c21)OCO4 | 3.09%
14 | COc1ccccc1/C=C/C(=O)Nc1ccc(S(=O)(=O)Nc2cc(C)nc(C)n2)cc1 | 8.18%
15 | Cc1cc(NS(=O)(=O)c2ccc(NC(=O)/C=C/c3ccccc3Cl)cc2)no1 | 40.1%
16 | O=C(O)/C=C\C(=O)Nc1ccc(N2CCN(c3ccc(F)cc3)CC2)cc1 | 14%
17 | Cn1c(O)c(/C=C2\C=Nc3ccccc32)c(=O)n(C)c1=O | 3.29%
18 | O=c1oc2ccccc2c(O)c1/C=N/c1ncccn1 | 4.28%
19 | Cc1cc2cc(CNC(=S)Nc3ccc(OC(F)(F)F)cc3)ccc2n1C | -4.09%
20 | O=S(=O)([N-]c1nc2ccccc2nc1-n1cc[n+](Cc2ccccc2)c1)c1ccccc1 | 1.97%

Row | SMILES | inhibition
21 | CCCC[n+]1ccn(-c2nc3ccccc3nc2[N-]S(=O)(=O)c2ccccc2)c1 | -13.6%
22 | O=C(NCCc1ccc(Cl)cc1)C1CCC(CNc2nc(=S)[nH]c3ccccc23)CC1 (centres undefined) | 5.86%
23 | O=C1OC(CCl)CN1Cc1c(Cl)cccc1Cl (centres undefined) | -11.9%
24 | Cc1nn(Cc2ccccc2Cl)c(C)c1C(=O)NCC(c1cccs1)N1CCOCC1 (centres undefined) | 0.07%
25 | COc1ccc(C)cc1NC(=O)CCN1CCN(c2ccccc2)CC1 | 5.54%
26 | Cc1ccc(Cn2c(=N)n(CC(O)c3ccco3)c3ccccc32)cc1 (centres undefined) | -10.2%
27 | N=c1n(Cc2ccccc2)c2ccccc2n1CC(O)c1ccco1 (centres undefined) | -2.81%
28 | COc1ccc(C(CC(=O)c2ccccc2)S(=O)(=O)c2ccccc2)cc1 (centres undefined) | 21.9%
29 | COc1ccc(C(=O)CC(c2ccccc2)S(=O)(=O)c2ccc(C)cc2)cc1 (centres undefined) | 11.8%
30 | O=[N+]([O-])c1cccc(/C=N/Nc2nc(C(Cl)(Cl)Cl)nc3ccccc23)c1 | 4.81%
31 | COc1ccc(CN=C2NC(=O)CC(C(=O)Nc3ccc(Cl)cc3)S2)cc1 (centres undefined) | -3.21%
32 | O=C(Nc1ccc(S(=O)(=O)Nc2nccc(C3Cc4ccccc4C(=O)O3)n2)cc1)c1ccccc1 (centres undefined) | 0.33%
33 | Cc1cc(C)c(NC(=O)CCCn2c(=O)oc3ccccc32)c(C)c1 | 0.61%
34 | Cc1[nH][nH]c(=O)c1C(c1ccc(-c2cccc(Cl)c2)o1)c1c(C)[nH][nH]c1=O | 4.79%
35 | Cc1[nH][nH]c(=O)c1C(c1ccc(-c2cccc(C(=O)O)c2)o1)c1c(C)[nH][nH]c1=O | 0.63%
36 | CC(OC(=O)c1nn(C(C)C)c(=O)c2ccccc12)C(=O)Nc1ncc(Cl)cc1Cl (centres undefined) | -5.66%
37 | Cc1cc(=O)oc2cc(OC(C)C(=O)N3CCCc4ccccc43)ccc12 (centres undefined) | -5.32%
38 | CC(NCC1COc2ccccc2O1)C1COc2ccccc2O1 (centres undefined) | -4.91%
39 | CC1CN(c2ccc(Cl)nn2)CC(C)O1 (centres undefined) | 7.67%
40 | COc1ccc(C(CCN(Cc2ccc(OC)c(OC)c2)C(C)=O)C(C)C)cc1 (centres undefined) | 2.76%

Row | SMILES | inhibition
41 | COc1ccc(C(CCN(Cc2ccc(OC)c(OC)c2)C(C)=O)c2ccccc2)cc1 (centres undefined) | -0.43%
42 | CCC1CN(C(=O)N2CCC(C(=O)Nc3ccccc3OC)CC2)c2ccccc2O1 (centres undefined) | 10.6%
43 | O=S(=O)(c1ccc2ccccc2c1)N1CCN(S(=O)(=O)N2CCCCC2)CC1 | 0.71%
44 | COc1ccc(C2=NOC(C(=O)N3CCN(C(=O)c4ccco4)CC3)C2)cc1OC (centres undefined) | 2.5%
45 | O=C(c1ccco1)N1CCN(C(=O)C2CC(c3ccc(F)cc3)=NO2)CC1 (centres undefined) | 10.6%
46 | Cn1c(CSc2nc3ccccc3s2)nnc1SCC(=O)NCCN1CCOCC1 | 1.49%
47 | CCCCn1nc(C(=O)Oc2ccc3c(C)cc(=O)oc3c2)c2ccccc2c1=O | 64.9%
48 | CCn1c(SCC(=O)NC2CCCCC2)nc2ccccc2c1=O | -17.1%
49 | CCOC(=O)CSc1nc2ccccc2c(=O)n1CC | -0.95%
50 | O=C(Nc1ccn([C@H]2CC[C@@H](CO)O2)c(=O)n1)c1ccccc1 | -7.83%
51 | O=C(COC(=O)/C=C/c1cccc(Br)c1)NC1CCCCC1 | 1.15%
52 | CCC(C(=O)n1cccc1C#N)c1ccccc1C (centres undefined) | -5.42%
53 | CCOC(=O)c1nn(-c2ccc(C)cc2)cc1O | 25.8%
54 | CCOC(=O)c1nn(-c2ccc(Cl)cc2)cc1O | 47.5%
55 | O=C(Oc1ccc(Br)cc1C(=O)/C=C/c1ccccc1F)c1ccco1 | 0.45%
56 | O=C(/C=C/Nc1ccc(Br)cc1F)c1ccco1 | 4.98%
57 | CS(=O)(=O)c1ccc(C(=O)OCC(=O)N2CCCc3ccccc32)cc1 | -0.56%
58 | CCNS(=O)(=O)c1ccc(C(=O)OCC(=O)N2CCCc3ccccc32)cc1 | 5.95%
59 | O=C1C=C(NCc2ccco2)C2(CCCCC2)O1 | -1.04%
